High-throughput results as filed in PubChem BioAssay.
L3MBTL1 inh = inhibitors of human L3MBTL1; Q9Y468; AlphaScreen L3MBTL1–H3K9me1 peptide binding; Potency, µM (titrated, usually from 57.1 µM), inactives show at the top dose activity, negative = inhibition, hits mostly inhibitors; 0.66% of 230,000 active; AID 485360; further: on the % scale 0 is the no-effect control and ±100 the full control effect; nearly all actives have a fitted effect of over 60% in size
Target sequence (Q9Y468 whole entry, looked up): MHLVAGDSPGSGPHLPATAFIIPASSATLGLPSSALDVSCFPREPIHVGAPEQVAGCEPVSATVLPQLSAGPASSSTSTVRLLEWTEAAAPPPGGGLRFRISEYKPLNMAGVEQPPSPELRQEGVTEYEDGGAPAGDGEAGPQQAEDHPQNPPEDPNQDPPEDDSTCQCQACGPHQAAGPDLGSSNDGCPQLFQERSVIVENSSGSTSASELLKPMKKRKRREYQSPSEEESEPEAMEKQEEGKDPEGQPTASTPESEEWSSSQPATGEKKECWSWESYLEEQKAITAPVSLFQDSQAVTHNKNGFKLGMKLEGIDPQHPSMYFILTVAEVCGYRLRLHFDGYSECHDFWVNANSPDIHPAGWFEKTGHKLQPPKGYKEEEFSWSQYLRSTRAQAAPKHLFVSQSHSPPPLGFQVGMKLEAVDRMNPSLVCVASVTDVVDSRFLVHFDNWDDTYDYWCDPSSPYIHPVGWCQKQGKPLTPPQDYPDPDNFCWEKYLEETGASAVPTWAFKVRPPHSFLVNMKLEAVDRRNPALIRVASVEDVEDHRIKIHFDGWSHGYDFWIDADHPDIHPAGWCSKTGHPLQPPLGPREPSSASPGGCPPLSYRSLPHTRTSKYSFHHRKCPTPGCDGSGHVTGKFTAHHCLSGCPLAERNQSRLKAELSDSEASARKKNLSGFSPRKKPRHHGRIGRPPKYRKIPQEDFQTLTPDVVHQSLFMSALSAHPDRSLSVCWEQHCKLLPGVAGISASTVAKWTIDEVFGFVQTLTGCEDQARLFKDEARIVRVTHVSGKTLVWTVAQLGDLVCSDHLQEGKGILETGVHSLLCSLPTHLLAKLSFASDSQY
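First, the protein-peptide complex forms for 30 min at room temperature (L3MBTL1 50 nM, biotinylated H3K9me1 peptide 75 nM). Next, compounds are pin-transferred and incubated 30 min. Finally, AlphaScreen beads are added and read after 30 min.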
HP1b chromo inh = HP1-beta chromodomain-methylated histone interaction inhibition | P83916 | 0.56% of 390,000 active | AlphaScreen HP1-beta / biotin-H3K9me3 peptide binding | AID 540317 | Potency, µM (titrated, usually from 114 µM), without a hit: top-dose activity change, negative = inhibition, actives largely listed as inhibitors; further: nearly all actives have a fitted effect of over 70% in size
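Compound inhibition of the preformed complex between 50 nM HP1-beta and 50 nM biotinylated H3K9me3 peptide was read by AlphaScreen. Buffer was PBS pH 7.4 with 0.01% Tween-20. Incubations ran 30 min at room temperature, with 10 ug/mL donor/acceptor beads.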
Sfp inh = Sfp phosphopantetheinyl transferase inhibition. Q9F4F7. Potency, µM, for the others: largest response in the series, negative = inhibition, most hits filed as inhibitors. Biochemical Sfp PPTase activity, qHTS. 3.5% of 310,000 active. AID 1490;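 further: the enzyme is Sfp with the accession as filed and its product quenches rhodamine fluorescence; 0% = enzyme reaction without inhibitor and -100% = no enzyme wells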
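Buffer: 50 mM Hepes-Na pH 7.6, 10 mM MgCl2, 0.01% Nonidet P-40, 0.01% BSA. Enzyme 15 nM, pre-exposed to compound 15 min; substrates then added and fluorescence change tracked over 30 min.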
G9a inh = inhibitors of human histone lysine methyltransferase G9a. G9a H3K9 monomethylation, AlphaScreen, 2 h. Potency, µM (series often up to 102 µM), for inactives: at the top dose activity, negative = inhibition, most hits filed as inhibitors. 8.8% of 350,000 active; further: on the % scale 0 is the no-effect control and ±100 the full control effect; nearly all actives have a fitted effect of over 75% in size
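Using a bead-based AlphaScreen, monomethylated H3K9 product from 2 h room-temperature reactions (G9a 20 nM, peptide 500 nM, SAM 20 uM) was detected with 0.5 ug/mL rabbit anti-H3K9me1 antibody.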
JMJD2A Tudor inh = inhibitors of human JMJD2A Tudor domain. O75164. AlphaScreen JMJD2A-Tudor / H3K4me3 peptide binding. Potency, µM (doses to about 114 µM), without a hit: top-dose activity change, negative = inhibition, most hits filed as inhibitors. 4.4% of 390,000 active. AID 504339; further: on the % scale 0 is the no-effect control and ±100 the full control effect; nearly all actives have a fitted effect of over 50% in size
BAZ2B block = BAZ2B (human) inhibition; Q9UIF8; AlphaScreen BAZ2B-H3K14Ac peptide displacement; Potency, µM (titrated, usually from 114 µM), for inactives: top-dose activity change, negative = inhibition, usual class: inhibitors; 4.4% of 360,000 active; AID 504333; further: on the % scale 0 is the no-effect control and ±100 the full control effect; nearly all actives have a fitted effect of over 60% in size
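Multi-concentration screen (max 110 uM) measuring displacement of acetylated histone H3 peptide from BAZ2B by AlphaScreen, using 50 nM protein, 50 nM peptide and 10 ug/mL streptavidin donor plus Ni-chelate acceptor beads.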
Numbers without * were called inactive; ! = not confirmed by another sample; [ ] = another dose, or the depositor's remark. An excerpt weighted towards active compounds, which were near 12% of everything screened. The call rests on the fitted dose curve; in most records, active means well fitted curve in the direction sought with a large enough effect; inconclusive means small, poorly fitted or top-dose-only effect, or another doubt; inactive means no such curve, though single readings can be large; an effect the other way counts as inactive or inconclusive. Potency means the concentration at half of the fitted maximal effect.

Results for COc1ccccc1NC(=S)NNC(=O)c1ccccc1Br ?
L3MBTL1 inh: -1.2%; HP1b chromo inh: 18.9%; Sfp inh: -9.1%; G9a inh: 35.5µM*; JMJD2A Tudor inh: -4.3%; BAZ2B block: -7.1%

How did CCOc1ccc(C2C(C#N)=C(N)SC(N)=C2C#N)cc1OCC do in these assays?
HP1b chromo inh: 4.8%; Sfp inh: inconclusive; G9a inh: inconclusive; JMJD2A Tudor inh: inconclusive; BAZ2B block: inconclusive

Results for COc1cc([N+](=O)[O-])ccc1NC(=O)C1C2C=CC(C2)C1C(=O)O (stereo not given) ?
L3MBTL1 inh: 1.1%[2.29 µM]; HP1b chromo inh: 22.5%; Sfp inh: 31.6µM*; G9a inh: -4.5%[0.501 µM]; JMJD2A Tudor inh: -8.3%; BAZ2B block: 0.8%

What do the screens show for `Cc1ccc(S(=O)(=O)NC(CC(C)C)C(=O)N2CCN(C/C=C/c3ccccc3)CC2)cc1` (stereo not given)?
L3MBTL1 inh: -8.5%; HP1b chromo inh: 21.5%; G9a inh: -20.9%[12.7 µM]; JMJD2A Tudor inh: -15.4%; BAZ2B block: -30.4%

Results for Cc1ccc2cc(CN(CCN3CCOCC3)Cc3nnnn3Cc3ccco3)c(=O)[nH]c2c1C ?
L3MBTL1 inh: 4.6%; HP1b chromo inh: 37.9%; Sfp inh: -25.4%; G9a inh: 56.2µM*; JMJD2A Tudor inh: -7.4%; BAZ2B block: 6.9%

What do the screens show for `S=C(NCCc1ccccc1)NN=C1CCCCCC1`?
L3MBTL1 inh: -28.1%; HP1b chromo inh: -19.2%; Sfp inh: 17.9%; G9a inh: 59.9%[12.7 µM]; JMJD2A Tudor inh: -30.1%; BAZ2B block: inconclusive

How did COc1ccc(/C=C2\SC(=S)N(NS(=O)(=O)c3ccc(C)cc3)C2=O)c(OC)c1 do in these assays?
HP1b chromo inh: -19.1%[57 µM]; Sfp inh: -25.6%; G9a inh: -45.6%; JMJD2A Tudor inh: 56.2µM*; BAZ2B block: inconclusive

How did COc1ccc(C)cc1NC(=O)C1C2C=CC(C2)C1C(=O)O (stereo not given) do in these assays?
L3MBTL1 inh: 2.3%; HP1b chromo inh: 10.3%; Sfp inh: -24.2%; G9a inh: -37.8%; JMJD2A Tudor inh: -27.3%; BAZ2B block: 2.7%

Results for Cc1nc2c(o1)CCc1ccccc1C2N1CCN(C)CC1 (stereo not given) ?
L3MBTL1 inh: inconclusive; HP1b chromo inh: 7.1%; Sfp inh: 19.9%; G9a inh: 5.8%[59 µM]; JMJD2A Tudor inh: 89.1µM*!; BAZ2B block: -36.4%

Results for Cc1cc(C)c2c(CC(=O)Nc3ccc(F)cc3)coc2c1 ?
HP1b chromo inh: 34.5%; G9a inh: -1.9%[59 µM]; JMJD2A Tudor inh: -5.6%; BAZ2B block: -0.1%

How did OC(c1ccccc1)(c1ccccc1)C1CCN(C(=S)Nc2ccc(F)cc2)CC1 do in these assays?
L3MBTL1 inh: -7.7%; HP1b chromo inh: 15.9%; JMJD2A Tudor inh: -35.7%

How did Cc1ccc(C(C)C)c(OCc2ccc(-c3nnco3)cc2)c1 do in these assays?
HP1b chromo inh: 68.5%; Sfp inh: 50.1µM*; G9a inh: -18.3%[12.7 µM]; JMJD2A Tudor inh: 22.6%; BAZ2B block: -3.8%

What do the screens show for `Cc1ccccc1C(=O)Nc1ccc(OCc2cc(=O)n3cccc(C)c3n2)cc1`?
HP1b chromo inh: 21.0%[57 µM]; G9a inh: -2.4%[59 µM]; JMJD2A Tudor inh: -22.7%; BAZ2B block: 7.6%

Results for COC(=O)c1sc2cccc(F)c2c1S(=O)(=O)Nc1cc(OC)cc(OC)c1 ?
HP1b chromo inh: 61.6%; G9a inh: 0.4%[59 µM]; JMJD2A Tudor inh: -25.0%; BAZ2B block: -25.1%

How did O=c1c([N+](=O)[O-])c(O)c2cccc3c2n1CCC3 do in these assays?
HP1b chromo inh: 35.1%; Sfp inh: -21.1%; G9a inh: 79.4µM*; JMJD2A Tudor inh: inconclusive; BAZ2B block: inconclusive

What do the screens show for `CC(C)Oc1ccc(CNS(=O)(=O)c2ccc(-c3cc(C(F)(F)F)on3)s2)cc1`?
HP1b chromo inh: 16.1%; G9a inh: -0.4%[59 µM]; JMJD2A Tudor inh: -14.0%; BAZ2B block: 2.0%

Results for Cc1ccc(-n2c(=O)c3ccc(C(=O)NCc4ccccc4Cl)cc3n(Cc3cccc(F)c3)c2=O)cc1 ?
HP1b chromo inh: 32.1%; G9a inh: inconclusive; JMJD2A Tudor inh: -5.7%

What do the screens show for `Cc1ccccc1S(=O)(=O)Nc1nc2ccccc2nc1N1CCOCC1`?
HP1b chromo inh: 33.1%; Sfp inh: 13.2%; G9a inh: -41.6%[12.7 µM]; JMJD2A Tudor inh: 1.0%; BAZ2B block: 56.2µM*

What do the screens show for `O=C(COC(=O)c1cc(S(=O)(=O)N2CCCC2)ccc1O)Nc1ccccc1Br`?
L3MBTL1 inh: -1.3%; HP1b chromo inh: 10.2%; JMJD2A Tudor inh: -11.3%

What do the screens show for `C=CCn1c(Cc2ccccc2)nc2c(cnn2-c2ccccc2)c1=O`?
HP1b chromo inh: 62.1%; Sfp inh: -25.7%; G9a inh: inconclusive; JMJD2A Tudor inh: 5.1%; BAZ2B block: 17.4%

Results for COc1ccc(NC(=S)N(CCc2c(C)[nH]c3ccccc23)Cc2cccnc2)cc1 ?
L3MBTL1 inh: -0.4%; HP1b chromo inh: -15.6%; Sfp inh: 1.6%; G9a inh: 70.8µM*; JMJD2A Tudor inh: inconclusive; BAZ2B block: 35.5µM*

What do the screens show for `O=C(CSc1nc2ccccc2s1)NNC(=O)Nc1ccc(Cl)c(Cl)c1`?
L3MBTL1 inh: -19.3%; HP1b chromo inh: 35.6%; Sfp inh: 6.2%; G9a inh: 6.8%[59 µM]; JMJD2A Tudor inh: -16.7%; BAZ2B block: 10.1%

Results for CCC(C)Sc1nc2c(c(=O)[nH]c(=O)n2C)n1CC(O)COc1ccccc1C (stereo not given) ?
L3MBTL1 inh: -3.8%; HP1b chromo inh: -32.5%; Sfp inh: 39.8µM*; G9a inh: 5.62µM*; JMJD2A Tudor inh: -19.1%[57.1 µM]; BAZ2B block: 9.5%

How did CCCC(=O)Nc1ccc2c(c1)nc1n2CCN(C2CCCCC2)C1 do in these assays?
L3MBTL1 inh: -9.4%; HP1b chromo inh: -4.7%; Sfp inh: 25.3%; G9a inh: 12.6µM*; JMJD2A Tudor inh: inconclusive; BAZ2B block: -29.2%

Results for CO[C@@H]1COC(=O)CC=C[C@@H](C)[C@@H]2C=C[C@H](O)[C@@H](COC(=O)[C@H](C)NC(=O)CC=C[C@H]1C)O2 ?
Sfp inh: 7.7%

How did Cc1ccc(-n2ncc(C(=O)N3CCN(C4CCCCC4)CC3)c2C2CCN(C(=O)OC(C)(C)C)CC2)cc1 do in these assays?
HP1b chromo inh: 15.1%; G9a inh: -15.5%[59 µM]; JMJD2A Tudor inh: -12.3%; BAZ2B block: 6.5%[57.1 µM]
